Results filed as inconclusive are left out. Active and inactive are the calls of the source. The call rests on the fitted dose curve; in most records, active means well fitted curve in the direction sought with a large enough effect; inconclusive means small, poorly fitted or top-dose-only effect, or another doubt; inactive means no such curve, though single readings can be large; an effect the other way counts as inactive or inconclusive.
experiment: qHTS of pediatric cancer cell lines to identify multiple opportunities for drug repurposing: Primary screen for U-2 OS cells (AID 1347096); settings: U-2 OS viability, CellTiter-Glo luminescence, 48 h; series mostly up to 46 µM; activity change, negative = cytotoxic: at the top concentration;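 further: plate controls were DMSO wells for no effect and bortezomib positive control wells for full effect; nearly all actives have a fitted effect of over 50% in size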
Outline: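 Cells (500-1,000/well) in growth media were settled 5 h at 37 degrees C, then given compounds for 48 h. Viability was read as CellTiter-Glo luminescence. Primary runs used MIPE at 11 points (0.78 nM-46 µM) and NPC at 8 points (0.59 nM-46 µM); follow-ups used 11 points.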

| Structure (SMILES) | activity change, negative = cytotoxic |
| --- | --- |
| CCNC(=O)NCc1cccc(Cl)c1 | -1.94% (inactive) |
| CCCCCCCCCCCCOCCOCCOCCOCCOCCOCCOCCOCCOCCO | -8.99% (inactive) |
| CCN(CC)CCOC(=O)C(Cc1cccc2ccccc12)CC1CCCO1 (configuration not stated) | -12.6% (inactive) |
| C[C@H]1[C@H]2CC[C@H]3[C@@H]4CC=C5C[C@@H](N(C)C)CC[C@]5(C)[C@H]4CC[C@]23CN1C | -12.1% (inactive) |
| OC[C@H]1O[C@@H]2O[C@H]3[C@H](O)[C@@H](O)[C@@H](O[C@H]4[C@H](O)[C@@H](O)[C@@H](O[C@H]5[C@H](O)[C@@H](O)[C@@H](O[C@H]6[C@H](O)[C@@H](O)[C@@H](O[C@H]7[C@H](O)[C@@H](O)[C@@H](O[C@H]8[C@H](O)[C@@H](O)[C@@H](O[C@H]1[C@H](O)[C@H]2O)O[C@@H]8CO)O[C@@H]7CO)O[C@@H]6CO)O[C@@H]5CO)O[C@@H]4CO)O[C@@H]3CO | -10.7% (inactive) |
| CNCCc1ccccn1 | 14.7% (inactive) |
| O=C(CCN1CCN2CCCC2C1)N1c2ccccc2Sc2ccc(Cl)cc21 (configuration not stated) | -17.3% [at 16.1 µM] (inactive) |
| CCOC(=O)c1ccc(N)cc1 | -9.18% (inactive) |
| CN(Cc1ccc(C(C)(C)C)cc1)Cc1cccc2ccccc12 | -5.63% (inactive) |
| CCCCN1C[C@H](O)[C@@H](O)[C@H](O)[C@H]1CO | -2.09% (inactive) |
| CCN[C@@H]1C[C@H](N)[C@@H](OC2OC(CN)=CCC2N)[C@H](O)[C@H]1O[C@H]1OC[C@](C)(O)[C@H](NC)[C@H]1O (some centres not stated) | 2.58% [at 0.597 µM] (inactive) |
| CCNC(=O)/C=C/c1cccc(Br)c1 | -9.89% (inactive) |
| CCc1oc2ccccc2c1C(=O)c1cc(Br)c(O)c(Br)c1 | 1.07% (inactive) |
| NC(=O)c1ccccc1O | -1.37% (inactive) |
| CN1CCc2cccc3c2[C@H]1Cc1ccc(O)c(O)c1-3 | -1.57% (inactive) |
| CC(C)(Cc1c[nH]c2ccccc12)NCC(O)COc1ccccc1C#N (configuration not stated) | -4.02% (inactive) |
| CCCCC(CC)CN1CN(CC(CC)CCCC)CC(C)(N)C1 (configuration not stated) | -11.4% (inactive) |
| c1ccc(-c2nc[nH]c2-c2ccccc2)cc1 | -4.35% (inactive) |

| Structure (SMILES) | activity change, negative = cytotoxic |
| --- | --- |
| CC(=O)NCCCCCC(=O)O | -2.21% (inactive) |
| O=[N+]([O-])c1cccc(S(=O)(=O)NCCNS(=O)(=O)c2cccc([N+](=O)[O-])c2)c1 | -5.12% (inactive) |
| O=C(N/N=C/c1ccc([N+](=O)[O-])o1)c1ccc(O)cc1 | -29.4% (inactive) |
| O=c1[nH]c(=O)n([C@H]2C[C@H](O)[C@@H](CO)O2)cc1F | -25% (inactive) |
| CCCCCCCCCCC[C@@H](C[C@@H]1OC(=O)[C@H]1CCCCCC)OC(=O)[C@H](CC(C)C)NC=O | 7.42% (inactive) |
| CCC1Nc2cc(Cl)c(S(N)(=O)=O)cc2S(=O)(=O)N1 (configuration not stated) | 4.31% (inactive) |
| COc1cc(C(=O)NCc2ccc(OCCN(C)C)cc2)cc(OC)c1OC | -14.8% (inactive) |
| COc1cc([C@H]2Oc3cc([C@H]4Oc5cc(O)cc(O)c5C(=O)[C@@H]4O)ccc3O[C@@H]2CO)ccc1O | -15% (inactive) |
| C#C[C@]1(O)CC[C@H]2[C@@H]3CCC4=CC(=O)CC[C@@H]4[C@H]3CC[C@@]21CC | -7.42% (inactive) |
| CCCN(CCc1cccs1)[C@H]1CCc2c(O)cccc2C1 | 1.09% (inactive) |
| CCCCCCCCCCCCSCCOCCO | 5.7% (inactive) |
| O=C1C(=O)c2ccccc2C(O)=C1C1CCC(c2ccc(Cl)cc2)CC1 (configuration not stated) | 4.8% (inactive) |
| N=C(N)N1CCc2ccccc2C1 | -4.95% [at 4.84 µM] (inactive) |
| OC[C@H]1O[C@@H](Oc2ccc(O)cc2)[C@H](O)[C@@H](O)[C@@H]1O | 4.92% (inactive) |
| N[C@H](C(=O)O)[C@@H](O)c1ccc(O)c(O)c1 | 12% (inactive) |
| CCC(C(=O)OCCOCCN(CC)CC)c1ccccc1 (configuration not stated) | -1.69% (inactive) |
| CC(CNC1CCCCC1)OC(=O)c1ccccc1 (configuration not stated) | -9.1% (inactive) |
| CCOC(=O)Nc1ccc2c(c1)N(C(=O)CCN1CCOCC1)c1ccccc1S2 | -14.7% (inactive) |

experiment: qHTS of pediatric cancer cell lines to identify multiple opportunities for drug repurposing: Primary screen for Saos-2 cells (AID 1347097); settings: Saos-2 viability, CellTiter-Glo ATP luminescence, 48 h; series mostly up to 46 µM; activity change, negative = cytotoxic: at the top concentration; further: nearly all actives have a fitted effect of over 40% in size; further: potency means the concentration at half of the fitted maximal effect; on activity change, negative = cytotoxic: on the % scale 0 is the no-effect control and ±100 the full control effect
Outline: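 Primary screen of approved and investigational compounds on cells in growth media at 37 degrees C, 5% CO2. MIPE set at 11-point and NPC set at 8-point dilutions; viability scored by ATP-based luminescence at 48 hours.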

| Structure (SMILES) | Potency | activity change, negative = cytotoxic |
| --- | --- | --- |
| CN1CCc2cccc3c2[C@H]1Cc1ccc(O)c(O)c1-3 | 21.1 µM (active) | – |
| CC(C)(Cc1c[nH]c2ccccc12)NCC(O)COc1ccccc1C#N (configuration not stated) | – | -5.07% (inactive) |
| O=C(N/N=C/c1ccc([N+](=O)[O-])o1)c1ccc(O)cc1 | – | -4.67% (inactive) |
| N[C@H](C(=O)O)[C@@H](O)c1ccc(O)c(O)c1 | – | -2.63% (inactive) |

experiment: qHTS of pediatric cancer cell lines to identify multiple opportunities for drug repurposing: Primary screen for SK-N-SH cells (AID 1347098); settings: SK-N-SH viability, CellTiter-Glo luminescence, 48 h; series mostly up to 57 µM; activity change, negative = cytotoxic: at the top concentration; further: nearly all actives have a fitted effect of over 65% in size; further: potency means the concentration at half of the fitted maximal effect;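 on activity change, negative = cytotoxic: DMSO served as neutral control and bortezomib at 2.3 µM as positive control; on the % scale 0 is the no-effect control and ±100 the full control effect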
Outline: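 Cells (500-1,000/well) rested 5 h, then received compounds for 48 h; metabolically active cells were measured by CellTiter-Glo luminescence. Final concentrations spanned up to 46 µM (MIPE, 11-point) or 0.59 nM-46 µM (NPC, 8-point) in primary screens, 11-point in follow-ups.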

| Structure (SMILES) | activity change, negative = cytotoxic | Potency |
| --- | --- | --- |
| CCNC(=O)NCc1cccc(Cl)c1 | -5.37% (inactive) | – |
| CCCCCCCCCCCCOCCOCCOCCOCCOCCOCCOCCOCCOCCO | -16.2% (inactive) | – |
| CCN(CC)CCOC(=O)C(Cc1cccc2ccccc12)CC1CCCO1 (configuration not stated) | -27.3% (inactive) | – |
| C[C@H]1[C@H]2CC[C@H]3[C@@H]4CC=C5C[C@@H](N(C)C)CC[C@]5(C)[C@H]4CC[C@]23CN1C | 2.94% (inactive) | – |
| OC[C@H]1O[C@@H]2O[C@H]3[C@H](O)[C@@H](O)[C@@H](O[C@H]4[C@H](O)[C@@H](O)[C@@H](O[C@H]5[C@H](O)[C@@H](O)[C@@H](O[C@H]6[C@H](O)[C@@H](O)[C@@H](O[C@H]7[C@H](O)[C@@H](O)[C@@H](O[C@H]8[C@H](O)[C@@H](O)[C@@H](O[C@H]1[C@H](O)[C@H]2O)O[C@@H]8CO)O[C@@H]7CO)O[C@@H]6CO)O[C@@H]5CO)O[C@@H]4CO)O[C@@H]3CO | -10.2% (inactive) | – |
| CNCCc1ccccn1 | -6.06% (inactive) | – |
| O=C(CCN1CCN2CCCC2C1)N1c2ccccc2Sc2ccc(Cl)cc21 (configuration not stated) | -11.2% [at 20 µM] (inactive) | – |
| CCOC(=O)c1ccc(N)cc1 | 2.16% (inactive) | – |
| CN(Cc1ccc(C(C)(C)C)cc1)Cc1cccc2ccccc12 | -21.2% (inactive) | – |
| CCCCN1C[C@H](O)[C@@H](O)[C@H](O)[C@H]1CO | 9.83% (inactive) | – |
| CCN[C@@H]1C[C@H](N)[C@@H](OC2OC(CN)=CCC2N)[C@H](O)[C@H]1O[C@H]1OC[C@](C)(O)[C@H](NC)[C@H]1O (some centres not stated) | -5.21% [at 0.741 µM] (inactive) | – |
| CCNC(=O)/C=C/c1cccc(Br)c1 | -20.5% (inactive) | – |
| CCc1oc2ccccc2c1C(=O)c1cc(Br)c(O)c(Br)c1 | – | 19.4 µM (active) |
| NC(=O)c1ccccc1O | -3.42% (inactive) | – |
| CCCCC(CC)CN1CN(CC(CC)CCCC)CC(C)(N)C1 (configuration not stated) | -4.35% (inactive) | – |
| c1ccc(-c2nc[nH]c2-c2ccccc2)cc1 | -20.4% (inactive) | – |

| Structure (SMILES) | activity change, negative = cytotoxic | Potency |
| --- | --- | --- |
| CC(=O)NCCCCCC(=O)O | -19.7% (inactive) | – |
| O=[N+]([O-])c1cccc(S(=O)(=O)NCCNS(=O)(=O)c2cccc([N+](=O)[O-])c2)c1 | -17.1% (inactive) | – |
| O=c1[nH]c(=O)n([C@H]2C[C@H](O)[C@@H](CO)O2)cc1F | -10.3% (inactive) | – |
| CCCCCCCCCCC[C@@H](C[C@@H]1OC(=O)[C@H]1CCCCCC)OC(=O)[C@H](CC(C)C)NC=O | 5.62% (inactive) | – |
| CCC1Nc2cc(Cl)c(S(N)(=O)=O)cc2S(=O)(=O)N1 (configuration not stated) | -14.5% (inactive) | – |
| COc1cc(C(=O)NCc2ccc(OCCN(C)C)cc2)cc(OC)c1OC | -8.9% (inactive) | – |
| COc1cc([C@H]2Oc3cc([C@H]4Oc5cc(O)cc(O)c5C(=O)[C@@H]4O)ccc3O[C@@H]2CO)ccc1O | -15.4% (inactive) | – |
| C#C[C@]1(O)CC[C@H]2[C@@H]3CCC4=CC(=O)CC[C@@H]4[C@H]3CC[C@@]21CC | -1.7% (inactive) | – |
| CCCN(CCc1cccs1)[C@H]1CCc2c(O)cccc2C1 | -27.8% (inactive) | – |
| CCCCCCCCCCCCSCCOCCO | 14.8% (inactive) | – |
| O=C1C(=O)c2ccccc2C(O)=C1C1CCC(c2ccc(Cl)cc2)CC1 (configuration not stated) | -4.9% (inactive) | – |
| N=C(N)N1CCc2ccccc2C1 | -21.9% [at 6 µM] (inactive) | – |
| OC[C@H]1O[C@@H](Oc2ccc(O)cc2)[C@H](O)[C@@H](O)[C@@H]1O | 3.62% (inactive) | – |
| CCC(C(=O)OCCOCCN(CC)CC)c1ccccc1 (configuration not stated) | 4.17% (inactive) | – |
| CC(CNC1CCCCC1)OC(=O)c1ccccc1 (configuration not stated) | -5.9% (inactive) | – |
| CCOC(=O)Nc1ccc2c(c1)N(C(=O)CCN1CCOCC1)c1ccccc1S2 | -38.5% (inactive) | – |

Source: PubChem BioAssay (NCATS)
